In PubChem BioAssay (Tox21):
Inconclusive results are not listed. Activity calls are given as the source filed them. Unless noted, calls come from the whole dose curve; as a rule, active = well fitted curve in the direction sought with a large enough effect in the repeat runs; inconclusive = weak or mixed curves; inactive = no such curve, though single readings can be large; an effect the other way counts as inactive or inconclusive.

Experiments:
[1] = qHTS assay to identify small molecule antagonists of the constitutive androstane receptor (CAR) signaling pathway - cell viability counter screen (AID 1224837); note: nearly all actives have a fitted effect of over 45% in size
How it was run: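 Read-out: CellTiter-Fluor fluorescence after 23 hr at 37 C/5% CO2. Cells: HepG2 double-stable for hCAR and CYP2B6-2.2kb. Compounds tested at 15 concentrations in the presence of CITCO, final concentration 50 nM.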

[2] = biological target: Nuclear receptor subfamily 1 group I member 3 (Homo sapiens) (UniProt Q14994); experiment: qHTS assay to identify small molecule antagonists of the constitutive androstane receptor (CAR) signaling pathway (AID 1224838);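 note: HepG2 cells stably expressing hCAR with CYP2B6 luciferase reporter stimulated by CITCO; nearly all actives have a fitted effect of over 40% in size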
How it was run: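 Read-out: ONE-Glo luciferase luminescence after 30 min at room temperature. HepG2-CYP2B6-hCAR double-stable cells, compounds in 15-point titration plus 50 nM CITCO final, 24 h at 37 C/5% CO2.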

[3] = biological target: Nuclear receptor subfamily 1 group I member 3 (Homo sapiens) (UniProt Q14994); experiment: qHTS assay to identify small molecule agonists of the constitutive androstane receptor (CAR) signaling pathway (AID 1224839);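 note: HepG2 cells stably carrying human CAR and a CYP2B6 luciferase reporter; nearly all actives have a fitted effect of over 15% in size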
How it was run: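 Stable hCAR/CYP2B6-2.2kb HepG2 line in DMEM with 10% FBS; compounds (15 concentrations) and 0.75 uM PK11195 final, 24 h at 37 C/5% CO2, then ONE-Glo luminescence after 30 min.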

[4] = qHTS assay to identify small molecule agonists of the hypoxia (HIF-1) signaling pathway - cell viability counter screen (AID 1224844; calls by dose curve; note: nearly all actives have a fitted effect of over 50% in size; note: potency is the fitted concentration of half-maximal effect)
How it was run: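 CellTiter-Glo luminescence read-out, 30 min RT, taken in the same wells as the beta-lactamase HRE reporter assay; HRE-bla ME-180 cells, 0.5% dialyzed FBS, 17 hr compound treatment at 37C, 5% CO2.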

[5] = qHTS assay to identify small molecule agonists of H2AX (AID 1224845; active = well fitted activation curve with a large enough effect in the signal ratio in the repeat runs, not every such curve was filed as active; the % refers to the signal ratio)
How it was run: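 Wild-type CHO-K1 cells, plated overnight, exposed 3hr at 37C to 15 concentrations (0.76% DMSO final). Lysed, then HTRF anti-pH2AX (S139) cryptate and anti-H2AX-d2 antibodies, 24 hr room temperature; 665/620 nm emission read.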

[6] = qHTS assay to identify small molecule agonists of the hypoxia (HIF-1) signaling pathway (AID 1224846; active = well fitted activation curve with a large enough effect in the signal ratio in the repeat runs, not every such curve was filed as active; the % refers to the signal ratio)
How it was run: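 Beta-lactamase FRET read-out (CCF4-AM substrate) from ME-180 cells carrying an HRE-driven bla reporter, after 17 hrs compound exposure at 37C/5% CO2. Cells were seeded at 2,000 per well in 0.5% dialyzed FBS medium and preincubated 5 hrs.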

[7] = qHTS assay to identify small molecule agonists of H2AX - cell viability counter screen (AID 1224847; calls by dose curve; note: top concentration of the series differs between compounds; nearly all actives have a fitted effect of over 30% in size)
How it was run: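 Viability of CHO-K1 (wild type) cells after 3 hr compound exposure was measured by CellTiter-Glo luminescence.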

[8] = qHTS RealTime-Glo MT Cell Viability Assay in HepG2 cells - 24 hour (AID 1224867); note: nearly all actives have a fitted effect of over 50% in size
How it was run: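 Real-time, nonlytic viability: 600 HepG2 cells/well mixed with NanoLuc enzyme plus prosubstrate; 5 h settle, compound (DMSO) added by pintool; luminescence monitored over 40 h at 37 C.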

[9] = A CellTox Green Cytotoxicity Assay to monitor cytotoxicity in HEK293 cells - 0 hour (AID 1224869); note: nearly all actives have a fitted effect of over 50% in size
How it was run: (§1)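 Read-out: fluorescence of a cell-impermeant cyanine dye staining DNA of dead cells, proportional to cytotoxicity. HEK293, 600 cells/well with reagent, compound (23 nL DMSO) added after 5 h; reads at 0, 8, 16, 24, 32, 40 h.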

[10] = qHTS RealTime-Glo MT Cell Viability Assay in HepG2 cells - 40 hour (AID 1224870); note: nearly all actives have a fitted effect of over 50% in size
How it was run: (§2)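 HepG2 cells (600/well) mixed with RealTime-Glo MT reagent, settled 5 h at 37 C/5% CO2 before compound addition. Nonlytic NanoLuc luminescence from viable-cell prosubstrate reduction read repeatedly during 40 h treatment at 37 C.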

[11] = A CellTox Green Cytotoxicity Assay to monitor cytotoxicity in HEK293 cells - 40 hour (AID 1224871); note: nearly all actives have a fitted effect of over 45% in size
How it was run: as §1

[12] = qHTS RealTime-Glo MT Cell Viability Assay in HEK293 cells - 16 hour (AID 1224872)
How it was run: (§3)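 Cells + reagent dispensed (600 cells/well, HEK293) → 5 h at 37 C/5% CO2 → 23 nL compound in DMSO pinned → 40 h at 37 C → luminescence read at 0, 8, 16, 24, 32, 40 h.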

[13] = qHTS RealTime-Glo MT Cell Viability Assay in HepG2 cells - 8 hour (AID 1224873); note: nearly all actives have a fitted effect of over 55% in size
How it was run: as §2

[14] = biological target: Thyrotropin receptor (Homo sapiens) (UniProt P16473); experiment: qHTS assay to identify small molecule agonists of the thyroid stimulating hormone receptor (TSHR) signaling pathway (AID 1224843; calls by dose curve; note: nearly all actives have a fitted effect of over 45% in size; note: potency is the fitted concentration of half-maximal effect)
How it was run: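 Agonist-mode screen: TSHR HEK293 cells received test chemicals for half an hour at room temperature, then HTRF cAMP detection reagents for one hour prior to fluorescence measurement. Each chemical ran as a 15-concentration series, triplicated.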

[15] = qHTS assay to identify small molecule antagonists of the estrogen related receptor signaling pathway with the pleiotropic PPARgamma coactivator (PGC) from Tox21 10K library - cell viability counter screen (AID 1224840; active = well fitted cell-killing curve with a large enough effect in the repeat runs, not every such curve was filed as active; note: nearly all actives have a fitted effect of over 40% in size)
How it was run: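 Fluorescence read-out of CellTiter-Fluor viability reagent, added after cells had been exposed to compound in DMSO for 17.5 h at 37 C; 30 min development at 37 C/5% CO2. Cells: PGC/ERR line, 2,000/well.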

[16] = qHTS RealTime-Glo MT Cell Viability Assay in HEK293 cells - 32 hour (AID 1224868)
How it was run: as §3

[17] = qHTS assay to identify small molecule agonists of the estrogen related receptor signaling pathway with the pleiotropic PPARgamma coactivator (PGC) from Tox21 10K library (AID 1224842); note: nearly all actives have a fitted effect of over 15% in size; note: potency is the fitted concentration of half-maximal effect
How it was run: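 PGC/ERR reporter cell line, 2,000 cells per well, incubated 6 h at 37 C before 23 nL compound in DMSO was added. After 18 h at 37 C, One-Glo luminescence read following 30 min at room temperature.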

[18] = qHTS assay to identify small molecule antagonists of the estrogen related receptor (ERR) signaling pathway from Tox21 library (AID 1224848); note: nearly all actives have a fitted effect of over 50% in size; note: potency is the fitted concentration of half-maximal effect
How it was run: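 Quantitative high-throughput format: ERR reporter cells (2,000/well) pre-incubated 6 h, treated 18 h at 37 C with compounds in DMSO alongside positive and negative controls, then read by ONE-Glo luminescence.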

[19] = qHTS assay to identify small molecule agonists of the estrogen related receptor (ERR) signaling pathway from Tox21 library (AID 1224849; calls by dose curve; note: nearly all actives have a fitted effect of over 15% in size); settings: ERR reporter cell line, ONE-Glo luciferase, 18 h; at 92.4 µM (top of the series) unless noted
How it was run: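 Luminescence readout (ONE-Glo, 30 min RT) after 18 h compound exposure at 37 C of NTP-supplied ERR reporter cells; cells were plated 6 h before compound addition by pin tool.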

[20] = qHTS assay to identify small molecule antagonists of the estrogen related receptor signaling pathway with the pleiotropic PPARgamma coactivator (PGC) from Tox21 10K library (AID 1224841; call rule not given here)
How it was run: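 Luminescence read-out (One-Glo luciferase reagent, 30 min at room temperature) from PGC/ERR cells exposed to DMSO-dissolved test compounds for 18 h at 37 C; cells, 2,000 per well, had been preincubated 6 h before compound transfer.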
% is set by controls: 0 for no effect and ±100 for the full control effect.

Sequence of Thyrotropin receptor (Homo sapiens) (P16473 whole entry, looked up): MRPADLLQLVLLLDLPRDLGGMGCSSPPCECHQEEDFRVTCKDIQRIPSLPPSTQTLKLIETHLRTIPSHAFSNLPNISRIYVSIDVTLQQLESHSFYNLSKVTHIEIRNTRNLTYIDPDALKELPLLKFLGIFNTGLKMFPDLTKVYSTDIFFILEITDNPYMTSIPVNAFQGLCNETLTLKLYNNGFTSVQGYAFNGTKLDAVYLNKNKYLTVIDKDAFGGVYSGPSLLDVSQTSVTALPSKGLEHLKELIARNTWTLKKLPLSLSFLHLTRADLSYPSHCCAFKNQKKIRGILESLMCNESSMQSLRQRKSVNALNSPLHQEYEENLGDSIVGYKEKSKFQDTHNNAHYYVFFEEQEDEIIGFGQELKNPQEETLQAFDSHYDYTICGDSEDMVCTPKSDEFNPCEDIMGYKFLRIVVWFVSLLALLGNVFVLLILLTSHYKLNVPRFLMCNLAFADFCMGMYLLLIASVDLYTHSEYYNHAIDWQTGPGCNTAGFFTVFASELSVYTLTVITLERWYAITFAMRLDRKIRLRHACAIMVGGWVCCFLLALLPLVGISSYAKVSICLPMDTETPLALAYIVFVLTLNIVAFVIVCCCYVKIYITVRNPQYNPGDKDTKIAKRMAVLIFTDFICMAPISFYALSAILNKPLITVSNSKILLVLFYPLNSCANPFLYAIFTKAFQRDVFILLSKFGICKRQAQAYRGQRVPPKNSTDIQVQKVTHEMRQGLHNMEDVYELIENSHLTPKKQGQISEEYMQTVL
Sequence of Nuclear receptor subfamily 1 group I member 3 (Homo sapiens) (Q14994 whole entry, looked up): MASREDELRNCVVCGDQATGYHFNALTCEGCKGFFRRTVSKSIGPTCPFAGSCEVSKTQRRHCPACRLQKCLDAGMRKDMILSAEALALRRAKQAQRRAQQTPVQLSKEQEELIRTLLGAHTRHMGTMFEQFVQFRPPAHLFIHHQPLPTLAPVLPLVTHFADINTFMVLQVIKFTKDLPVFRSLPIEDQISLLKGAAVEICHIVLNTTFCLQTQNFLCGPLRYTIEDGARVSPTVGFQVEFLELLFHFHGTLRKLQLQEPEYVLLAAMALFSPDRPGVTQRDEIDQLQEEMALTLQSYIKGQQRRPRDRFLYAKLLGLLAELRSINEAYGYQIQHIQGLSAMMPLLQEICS

CC[C@@H]1C[C@H](N(Cc2cc(C(F)(F)F)cc(C(F)(F)F)c2)C(C)=O)c2cc(C(F)(F)F)ccc2N1C(=O)OC(C)C
inactive: Potency [1] | Potency [2] | Potency [3] | Potency [4] | Potency [5] | outcome [6] | Potency [7] | Potency [8] | Potency [9] | Potency [10] | Potency [11] | Potency [12] | Potency [13]

CN(c1nccc(=O)[nH]1)C1CCN(c2nc3ccccc3n2Cc2ccc(F)cc2)CC1
inactive: Potency [1] | Potency [2] | Potency [3] | Potency [14] | Potency [4] | outcome [6] | Potency [7] | Potency [8] | Potency [9] | Potency [10] | Potency [11] | Potency [13]

CCCCOc1cc(C(=O)OCCN(CC)CC)ccc1N
inactive: Potency [1] | Potency [2] | Potency [15] | Potency [4] | Potency [5] | outcome [6] | Potency [7] | Potency [8] | Potency [16] | Potency [9] | Potency [10] | Potency [12] | Potency [13]

O=C(O)Cc1cc(I)c(Oc2ccc(O)c(I)c2)c(I)c1
active: Potency [4] 38.9 µM | Potency [18] 27.3 µM
inactive: Potency [1] | Potency [2] | Potency [17] | Potency [14] | Potency [7] | activity change, positive = activation [19] -36.3% | Potency [8] | Potency [16] | Potency [9] | Potency [10] | Potency [11] | Potency [12] | Potency [13]

CC(C)NCC(O)c1cc(O)cc(O)c1 (stereo unspecified)
inactive: Potency [1] | Potency [2] | Potency [15] | Potency [17] | Potency [4] | Potency [5] | outcome [6] | Potency [7] | Potency [18] | activity change, positive = activation [19] 10.5% [at 42.5 µM] | Potency [8] | Potency [16] | Potency [9] | Potency [10] | Potency [11] | Potency [12] | Potency [13]
active: Potency [14] 10.6 µM

Nc1cnn([C@@H]2O[C@H](CO)[C@@H](O)[C@H]2O)c(=O)n1
inactive: Potency [1] | Potency [2] | Potency [3] | Potency [14] | Potency [4] | Potency [5] | outcome [6] | Potency [7] | Potency [8] | Potency [16] | Potency [9] | Potency [10] | Potency [11] | Potency [12] | Potency [13]

CN(C)CCCOc1nn(Cc2ccccc2)c2ccccc12
inactive: Potency [1] | Potency [2] | Potency [20] | Potency [17] | Potency [14] | Potency [4] | Potency [5] | outcome [6] | Potency [7] | Potency [18] | activity change, positive = activation [19] -2.65% [at 42.5 µM] | Potency [8] | Potency [9] | Potency [11] | Potency [12] | Potency [13]

O=C(c1ccc(O)cc1)c1ccc(O)cc1
active: activity change, positive = activation [19] 37.5%
inactive: Potency [1] | Potency [2] | Potency [15] | Potency [20] | Potency [14] | Potency [4] | outcome [6] | Potency [7] | Potency [18] | Potency [8] | Potency [16] | Potency [9] | Potency [10] | Potency [11] | Potency [12] | Potency [13]

Cc1cccc(C(C)(C)C)c1O
inactive: Potency [1] | Potency [2] | Potency [3] | Potency [4] | outcome [6] | Potency [8] | Potency [16] | Potency [9] | Potency [10] | Potency [12] | Potency [13]

C[C@H](CCC(=O)O)[C@H]1CC[C@H]2[C@@H]3[C@H](O)C[C@@H]4C[C@H](O)CC[C@]4(C)[C@H]3CC[C@]12C
inactive: Potency [1] | Potency [2] | Potency [15] | Potency [20] | Potency [14] | Potency [7] | Potency [18] | Potency [8] | Potency [9] | Potency [10] | Potency [13]

NC1CCN(c2nc3c(cc2F)c(=O)c(C(=O)O)cn3-c2ccc(F)cc2F)C1 (stereo unspecified)
inactive: Potency [1] | Potency [2] | Potency [14] | Potency [4] | Potency [5] | outcome [6] | Potency [7] | Potency [18] | Potency [8] | Potency [16] | Potency [9] | Potency [10] | Potency [11] | Potency [12] | Potency [13]

O=C1Nc2cc(Cl)ccc2Oc2ccccc21
inactive: Potency [1] | Potency [2] | Potency [15] | Potency [4] | outcome [6] | Potency [7] | Potency [8] | Potency [16] | Potency [9] | Potency [10] | Potency [11] | Potency [12] | Potency [13]

CC(=O)c1c(C)c([N+](=O)[O-])c(C(C)(C)C)c([N+](=O)[O-])c1C
inactive: Potency [1] | Potency [2] | Potency [15] | Potency [4] | Potency [5] | outcome [6] | Potency [8] | Potency [16] | Potency [9] | Potency [10] | Potency [11] | Potency [13]
active: Potency [14] 6.11 µM

CC1CCc2cc(F)cc3c(=O)c(C(=O)O)cn1c23 (stereo unspecified)
inactive: Potency [1] | Potency [2] | Potency [15] | Potency [4] | Potency [8] | Potency [16] | Potency [9] | Potency [10] | Potency [11] | Potency [12] | Potency [13]

Cc1ccc2c(ccc3ccccc32)c1
inactive: Potency [1] | Potency [2] | Potency [4] | Potency [5] | outcome [6] | Potency [8] | Potency [9] | Potency [10] | Potency [11] | Potency [12] | Potency [13]

O=C(c1ccccc1)c1ccc2n1CCC2C(=O)O (stereo unspecified)
inactive: Potency [1] | Potency [2] | Potency [15] | Potency [4] | Potency [5] | Potency [7] | Potency [8] | Potency [16] | Potency [9] | Potency [10] | Potency [11] | Potency [12] | Potency [13]

Oc1ccc(C(O)CNCCCCCCNCC(O)c2ccc(O)c(O)c2)cc1O (stereo unspecified)
inactive: Potency [1] | Potency [2] | Potency [15] | Potency [4] | outcome [6] | Potency [18] | activity change, positive = activation [19] 1.29% [at 42.5 µM] | Potency [8] | Potency [16] | Potency [9] | Potency [10] | Potency [11] | Potency [12] | Potency [13]
active: Potency [17] 7.5 µM

CN1CCC(OC(c2ccccc2)c2ccccc2)CC1
inactive: Potency [1] | Potency [2] | Potency [15] | Potency [14] | Potency [4] | outcome [6] | Potency [7] | Potency [8] | Potency [16] | Potency [9] | Potency [10] | Potency [11] | Potency [12] | Potency [13]
